{"source": "paper PMC9574860", "about": "“Chemical Toolkit for PARK7: Potent, Selective, and High-Throughput” (Journal of Medicinal Chemistry, 2022)", "note": "About 400 (5.1%) of roughly 7,900 compounds showed an effect of 50% or more. This is one part of a sample in which strong results are shown more often than they occur.", "data": [{"molecular_target": "Parkinson's disease protein 7 (PARK7/DJ1) (human, UniProt Q99497)", "sequence (Q99497 whole entry, looked up, the tested form may be a part)": "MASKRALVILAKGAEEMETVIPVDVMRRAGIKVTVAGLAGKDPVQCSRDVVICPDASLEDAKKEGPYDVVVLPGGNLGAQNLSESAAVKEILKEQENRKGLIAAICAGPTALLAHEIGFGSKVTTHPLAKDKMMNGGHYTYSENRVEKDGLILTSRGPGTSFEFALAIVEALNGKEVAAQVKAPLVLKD", "experiment": "primary screen, percent inhibition; read as competition with a fluorescent probe by fluorescence polarization; higher = more effect of the substance", "details": "100 µM", "description": "The screen was conducted using the conditions as described above in 1536-well plates (Corning 3724) with a reaction volume of 8 μL per well. The compound library containing 7887 covalent fragments was purchased at Enamine Ltd. and received as 100 mM DMSO stocks in 384 well LDV Echo plates (Labcyte LP-0200). Stock solutions of 0.26 μM PARK7 and 80 nM JYQ-107 were prepared. Using a Labcyte Echo550 acoustic dispenser, 8 nL of the DMSO stock solution of the library compounds was transferred from the source plates into the empty 1536-well screening plates to obtain a 100 μM final compound concentration. Next, PARK7 (6 μL, final concentration 0.2 μM) was dispensed using a Biotek MultiflowFX liquid dispenser and incubated for 2 h, followed by dispensing the probe JYQ-107 (2 μL, final concentration 20 nM). After 2 h incubation, the FP signal was recorded on a BMG Labtech PHERAstar plate reader (λex/em 480/520 nm). The relative loss of FP signal compared with reference controls was used to calculate the remaining enzyme activity.", "units": {"Inhibition %": "%"}, "values": [{"molecule": "NC(=O)CCN(C(=O)CCl)c1ccc(F)cc1", "Inhibition %": 37.5}, {"molecule": "CN(C)S(=O)(=O)c1ccc(NC(=O)CCCl)cc1", "Inhibition %": 7.94}, {"molecule": "O=S(=O)(F)c1ccc2c(c1)NCC2", "Inhibition %": 26.6}, {"molecule": "CC(C)N(C)S(=O)(=O)c1ccc(NC(=O)CCl)cc1", "Inhibition %": 83.8}, {"molecule": "O=C(CCl)NCc1ccc2c(c1)OCO2", "Inhibition %": 14}, {"molecule": "N#Cc1ncccc1Cl", "Inhibition %": 0.27}, {"molecule": "O=C(CCl)Nc1ccc2c(c1)C(=O)c1ccccc1C2=O", "Inhibition %": 2.08}, {"molecule": "CC(=O)Nc1ccc(OC(=O)N(C)C)cc1", "Inhibition %": 10.8}, {"molecule": "O=C(N1CCc2sccc2C1)n1ccnc1", "Inhibition %": 15.4}, {"molecule": "CC(=O)SCCc1csc(-c2ccccn2)n1", "Inhibition %": 9.81}, {"molecule": "O=C(CCl)Nc1ccc(N2CCCCCC2)cc1", "Inhibition %": 99.5}, {"molecule": "O=C(CCl)c1ccns1", "Inhibition %": 95.1}, {"molecule": "Sc1nnnc2ccccc12", "Inhibition %": 3.52}, {"molecule": "C=CC(=O)NCCN1C(=O)Cc2ccccc21", "Inhibition %": 11}, {"molecule": "Cn1nncc1C(=O)CCl", "Inhibition %": 82.2}, {"molecule": "C=CC(=O)N1CCOC[C@@H]1CC(C)C", "Inhibition %": 6.89}, {"molecule": "COC(=O)c1sccc1NC(=O)CCl", "Inhibition %": 3.83}, {"molecule": "CS(=O)(=O)NCCc1ccc(C(=O)CCl)s1", "Inhibition %": 97.6}, {"molecule": "O=C(CCl)Nc1ccc(Cl)c(Cl)c1", "Inhibition %": 63}, {"molecule": "Cc1nn(-c2ccccc2)c(C)c1NC(=O)CCl", "Inhibition %": 6.29}, {"molecule": "C=CC(=O)N1CCC(C(=O)N(C)c2ccccc2)C1", "note": "(centres unmarked)", "Inhibition %": 9.62}, {"molecule": "CC(Cl)Cc1cc2ccc(O)cc2oc1=O", "note": "(centres unmarked)", "Inhibition %": 12.3}, {"molecule": "O=C(CCl)Nc1cccc2cccc(C(=O)O)c12", "Inhibition %": 11.2}, {"molecule": "C=CC(=O)NCCc1nc2ccc(F)cc2n1C", "Inhibition %": 3.72}, {"molecule": "CC1CC1C(=O)N1CCC(S(=O)(=O)F)C1", "note": "(centres unmarked)", "Inhibition %": 36.5}, {"molecule": "CN(CC1CCCCC1)C(=O)CCl", "Inhibition %": 50}, {"molecule": "CSc1cc(C(=O)CCl)ccc1NC(C)=O", "Inhibition %": 5.59}, {"molecule": "COc1ccc2[nH]c(C)c(C(=O)CCl)c2c1", "Inhibition %": 4.84}, {"molecule": "CC1C(=O)Nc2ccc(C(=O)CCl)cc21", "note": "(centres unmarked)", "Inhibition %": 85.9}, {"molecule": "C=CC(=O)N1CCC(c2ccco2)CC1", "Inhibition %": 8.73}, {"molecule": "C=CC(=O)N1CCCN(C(=O)c2ccco2)CC1", "Inhibition %": 1.97}, {"molecule": "NC(=O)Cc1ccc(C(=O)CCl)s1", "Inhibition %": 97.4}, {"molecule": "O=C(NNS(=O)(=O)c1cccc(S(=O)(=O)F)c1)C1CCC1", "Inhibition %": 99.9}, {"molecule": "O=C(O)CN1C(=O)CSC1=O", "Inhibition %": 17.6}, {"molecule": "CCC1(CNS(=O)(=O)C=Cc2ccccc2)CCOCC1", "Inhibition %": 6.07}, {"molecule": "CCN(CCC#N)S(=O)(=O)C=Cc1ccccc1Cl", "Inhibition %": 6.99}, {"molecule": "OB(O)C1CCN(Cc2cc(-c3ccccn3)n[nH]2)C1", "note": "(centres unmarked)", "Inhibition %": 29.8}, {"molecule": "CN1Cc2cc(C(=O)CCl)ccc2NC1=O", "Inhibition %": 11.5}, {"molecule": "CN(Cc1cccc(Cl)c1)C(=O)CCl", "Inhibition %": 49.6}, {"molecule": "Cc1ccc2[nH]c3c(c2c1)CN(C(=O)n1ccnc1)CC3", "Inhibition %": 67.1}, {"molecule": "N#Cc1ccncc1C(=O)O", "Inhibition %": 12.3}, {"molecule": "CC(c1ccc(F)cc1)N(C)C(=O)Cn1cnc(C#N)n1", "note": "(centres unmarked)", "Inhibition %": 11.3}, {"molecule": "CS(=O)(=O)Nc1ccc(B(O)O)cc1", "Inhibition %": 9.91}, {"molecule": "OB(O)c1cccc2c1OCCC2", "Inhibition %": 4.89}, {"molecule": "O=C(CCl)NNC(=O)c1cc2c(s1)CCCC2", "Inhibition %": 4.38}, {"molecule": "O=C1CCN1c1ccc(O)cc1", "Inhibition %": 5.37}, {"molecule": "Cc1ccc(CN2CCCN(C(=O)CCl)CC2)cc1.Cl", "Inhibition %": 13}, {"molecule": "Cc1nc2c(C(=O)Nc3cccc(S(=O)(=O)F)c3)cccc2o1", "Inhibition %": 43.6}, {"molecule": "COc1ccc(NC(=O)C(C#N)=Cc2ccco2)cn1", "Inhibition %": 10.5}, {"molecule": "N#Cc1[nH]ccc2nccc1-2", "Inhibition %": 18.7}, {"molecule": "Cl.Nc1cccc2cc(S(=O)(=O)F)ccc12", "Inhibition %": 65.6}, {"molecule": "O=C(CCl)Nc1cccc(S(=O)(=O)N2CCOCC2)c1", "Inhibition %": 8.1}, {"molecule": "O=C(CCl)c1cc(F)ccc1O", "Inhibition %": 38.8}, {"molecule": "O=C(CCl)Nc1ccccc1Oc1ccccc1", "Inhibition %": 6.38}, {"molecule": "CN(C)C(=O)c1cccc(NC(=O)CCl)c1", "Inhibition %": 12.2}, {"molecule": "C=CC(=O)N1CCNC(=O)C1", "Inhibition %": 11.3}, {"molecule": "O=C(CS)Nc1ccccc1F", "Inhibition %": 81.5}, {"molecule": "O=C(CCl)NCc1ccc(C(=O)N2CCCC2)cc1", "Inhibition %": 4.96}, {"molecule": "CS(=O)(=O)N1CCc2cc(C(=O)CCl)ccc21", "Inhibition %": 36.2}, {"molecule": "Cc1oc(C(N)=O)cc1C(=O)CCl", "Inhibition %": 30.9}, {"molecule": "Cc1cccc(OCC(=O)Nc2ccc(S(=O)(=O)F)cc2)c1", "Inhibition %": 9.17}, {"molecule": "O=C(CCl)Nc1cccc(I)c1", "Inhibition %": 41}, {"molecule": "Cc1nc(C)c(C=C(C#N)C(=O)NC(C)C)o1", "Inhibition %": 3.38}, {"molecule": "CC(=O)Nc1ccc(NC(=O)CCl)cc1", "Inhibition %": 4.19}, {"molecule": "O=C(CCl)N(C1CCCCC1)C1CCCCC1", "Inhibition %": 4.3}]}]}
